Assay outcomes as filed in PubChem.
Rows were chosen to be rich in hits. Some 3.3% of all compounds tested hit in one or more screens of this group.
Tau fibril FP: inhibitors of human tau fibril formation | P10636 | K18 P301L tau heparin fibrillization, Alexa594 FP, 6 h | Potency, µM (top dose mostly 57.7 µM), without a hit: top-dose activity, negative = inhibition, usual class: inhibitors | 280,000 compounds, 0.39% hits | AID 1468; further: nearly all actives have a fitted effect of over 55% in size
Target sequence (P10636 561-689 P618L limits assumed): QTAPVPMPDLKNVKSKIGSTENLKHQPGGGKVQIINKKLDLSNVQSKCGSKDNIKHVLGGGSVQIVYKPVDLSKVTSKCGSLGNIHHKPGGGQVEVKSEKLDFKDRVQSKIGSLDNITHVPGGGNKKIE
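Read-out: fluorescence polarization of Alexa 594-labeled tau (0.24 uM), 555 nm excitation, 632 nm emission. Mixtures held 15 uM unlabeled K18 P301L, compound and 20 uM heparin, pH 7 acetate buffer, incubated 6 hr at 37 C.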
Tau fluor cs: counter-screen for tau fibril formation inhibitors; tau K18 P301L Alexa594 fluorescence, heparin fibrillization; Potency, µM (series often up to 57.7 µM), inactives show top-dose activity change, negative = decrease; 280,000 compounds, 0.93% hits; further: nearly all actives have a fitted effect of over 55% in size
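Human tau K18 P301L (15 uM unlabeled, 0.24 uM Alexa 594-labeled) in 100 mM sodium acetate pH 7 with 20 uM heparin, 6 hr at 37 C. ThT 30 uM added, 1 hr ambient; Alexa 594 FP and total fluorescence read at 555/632 nm.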
Tau fibril ThT: blocks human tau fibril formation measured by thioflavin T; Potency, µM (doses to about 57.4 µM), for inactives: at the top dose activity, negative = inhibition, actives largely listed as inhibitors; recombinant tau K18 P301L (four-repeat tau fragment), heparin-induced fibrillization, ThT fluorescence; 270,000 compounds, 2.1% hits; further: nearly all actives have a fitted effect of over 55% in size
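K18 P301L tau (15 uM + 0.24 uM Alexa 594-tagged), heparin 20 uM, NaOAc pH 7, 6 h 37 C; ThT 30 uM, 1 h RT, ex 450/em 510 nm.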
KinaseGlo FLuc: counter-screen: inhibitors of Kinase-Glo firefly luciferase; Q27757; 200,000 compounds, 0.28% hits; Potency, µM (top dose mostly 38.3 µM), inactives show at the highest dose activity change, negative = inhibition, actives largely listed as inhibitors; AID 1379; Kinase-Glo luciferase, ATP luminescence, 8 min; further: nearly all actives have a fitted effect of over 60% in size
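Recombinant Kinase-Glo luciferase, 10 uM ATP (linear range), luciferin; imidazole pH 7.2 / KCl / MgCl2 / Tween / BSA buffer; 8 min RT; luminescence.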
NPSR antagonist: blocks cAMP signaling of the human neuropeptide S receptor | 220,000 compounds, 1% hits | CHO-NPSR cells, cAMP TR-FRET, antagonist mode | AID 1461 | Potency, µM (top dose mostly 38.3 µM), for the others: at the highest dose activity change, negative = inhibition, most hits filed as inhibitors; further: nearly all actives have a fitted effect of over 50% in size
Target sequence (Q6W5P4 whole entry, looked up): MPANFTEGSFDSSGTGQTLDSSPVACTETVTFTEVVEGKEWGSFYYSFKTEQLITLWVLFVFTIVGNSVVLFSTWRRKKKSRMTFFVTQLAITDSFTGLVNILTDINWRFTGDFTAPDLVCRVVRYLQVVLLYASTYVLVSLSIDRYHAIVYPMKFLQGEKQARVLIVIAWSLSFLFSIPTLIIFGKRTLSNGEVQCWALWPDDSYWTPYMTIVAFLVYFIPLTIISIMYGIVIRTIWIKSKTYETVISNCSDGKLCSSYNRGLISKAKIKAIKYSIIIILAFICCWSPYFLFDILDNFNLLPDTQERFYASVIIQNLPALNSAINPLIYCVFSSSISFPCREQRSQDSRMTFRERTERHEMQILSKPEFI
Numbers without * were called inactive; ? = inconclusive; / = no result shown; [ ] = remark or other dose. The call rests on the fitted dose curve; in most records, active means well fitted curve in the direction sought with a large enough effect; inconclusive means small, poorly fitted or top-dose-only effect, or another doubt; inactive means no such curve, though single readings can be large; an effect the other way counts as inactive or inconclusive. On the % scale 0 is the no-effect control and ±100 the full control effect; potency means the concentration at half of the fitted maximal effect.

SMILES | Tau fibril FP | Tau fluor cs | Tau fibril ThT | KinaseGlo FLuc | NPSR antagonist
CCCOc1ccccc1C(=O)N1CCC(c2nc3ccccc3s2)CC1 | 5% | -3% | -12% | / | /
COC(=O)C1=C(CSc2nc3c(cc2C#N)CN(C)CC3)OC(N)=C(C#N)C1c1ccc(F)cc1 (stereo unspecified) | ? | ? | 25µM* | -2% | -10%[46.1 µM]
CC(C)(C=O)C1=CC(=O)c2ccccc2C1=O | ? | ? | 8.9µM* | 1% | ?
Cc1cn2c(=O)cc(COc3ccccc3NC(=O)c3ccc(Cl)cc3)nc2s1 | -13% | -7% | -4% | / | /
Cc1ccccc1NC(=O)CSc1nnc(-c2cccc(Cl)c2)o1 | 0% | 6% | 4% | / | /
CCC(=O)OC1(C)C(=O)C=C2C=C(c3ccc(C#N)cc3)OC=C2C1=O (stereo unspecified) | -8% | -4% | -10% | 0% | /
Cc1ccc(C2C3=C(CC(C)(C)CC3=O)N=C3c4ccccc4C(=O)C32)cc1 (stereo unspecified) | 12% | ? | ? | -1% | -49%
CCOc1ccc(NC(=S)NCc2ccc3[nH]c(C)cc3c2)cc1 | ? | 20µM*[quencher] | ? | 2% | -8%
Clc1cccc(Nc2nc(-c3ccncc3)nc3ccccc23)c1 | -11% | -22% | -8% | / | -45%
c1cc2c(cc1Nc1nc(-c3ccc4c(c3)OCO4)cs1)OCCO2 | 7% | 8.9µM*[quencher] | 3.2µM* | -2% | -14%[46.1 µM]
N=c1c(-c2nc3ccccc3[nH]2)cc(C(=O)c2ccco2)nn1-c1ccccc1 | 10% | ? | 16µM* | 2% | -8%
CCOc1ccccc1N1CCN(C2=C(NS(=O)(=O)c3cccs3)C(=O)c3ccccc3C2=O)CC1 | ? | 13µM*[quencher] | 8.9µM* | -27% | -15%[46.1 µM]
CCC(CC)C(=O)OCc1cc(=O)n2nc(C3CC3)sc2n1 | 0% | -1% | -8% | / | /
Cc1ccc(Nc2c(-c3ccccn3)nc3ccc(C)cn23)cc1 | -5% | -29% | ? | -1% | 10µM*
CNc1cc(OC)c(C(=O)N[C@@H]2CCN(Cc3ccccc3)[C@H]2C)cc1Cl | 2% | -12% | -17% | -2% | /
O=C(Nc1nc(-c2ccccc2)nc2ccccc12)c1ccc(F)cc1 | ? | -6% | 5% | -2% | -49%
O=C(CCc1ccccc1O)N/N=C/c1ccc(Sc2cccc3cccnc23)o1 | ? | 14µM*[quencher] | -10% | -2% | ?
Cc1cccc(NC(=O)c2c(N)sc3c2CCC(C)C3)c1 (stereo unspecified) | -15% | ? | 8.9µM* | / | /
O=C(CS(=O)c1ccccc1[N+](=O)[O-])Oc1ccc(Br)cc1 (stereo unspecified) | ? | ? | ? | / | -10%
CC(/C=C1\SC(=S)N(NC(=O)c2ccc(O)cc2)C1=O)=C\c1ccccc1 | 1% | 7% | 5% | 3% | -15%
CC(C)(C)c1ccc(S(=O)(=O)/C=C/C#N)cc1 | -9% | 0% | ? | -3% | 20µM*
Cc1ccc(NC(=O)Cn2c(=O)n(Cc3nc(C)no3)c(=O)c3cc4c(cc32)OCO4)cc1 | -1% | -9% | 8% | / | /
O=[N+]([O-])c1ccc(-c2ccc(/C=N/c3c(-c4ccco4)nc4ccccn34)o2)c(Cl)c1 | -6% | -28% | 2µM* | -5% | -30%[46.1 µM]
CC(=O)c1ccc(NC(=S)Nc2ccc3cn[nH]c3c2)cc1 | ? | ? | 16µM* | -4% | -1%
COc1ccc(-c2ccc(SC)nn2)cc1 | 0% | -3% | ? | 4.5µM* | -3%
SMILES | Tau fibril FP | Tau fluor cs | Tau fibril ThT | KinaseGlo FLuc | NPSR antagonist
Cc1nn(C(=O)c2cccc([N+](=O)[O-])c2C)c(C)c1S(=O)(=O)N1CCOCC1 | 10% | -25% | ? | / | /
CCOc1ccc2[nH]c(=O)c(CN(Cc3ccco3)C(CC)c3nnnn3Cc3ccccc3)cc2c1 (stereo unspecified) | ? | -12% | 25µM* | 3% | -19%[46.1 µM]
Cc1cc(-c2ccccc2)nc(-c2ccccc2)c1C | 12% | -25% | 3.2µM* | 13µM* | 17%
CCCCOc1ccc(C2C(=O)N(C3CCCCC3)CC(=O)N2CCCC)cc1 (stereo unspecified) | 3% | 3% | -5% | / | /
Clc1ccc2nc(Nc3ccccc3Cl)nc(-c3ccccc3)c2c1 | ? | -12% | 1% | / | /
COc1ccc(-c2csc(NC(=O)c3ccccc3NS(=O)(=O)c3ccc(F)c(F)c3)n2)cc1 | ? | ? | 22µM* | 0% | -50%
CC(C)c1ccc(CNc2nc(-c3ccco3)nn2C(=O)c2ccc([N+](=O)[O-])cc2)cc1 | 1% | 16µM*[quencher] | ? | / | /
Nc1ccc(N2CCN(c3ncc(C(F)(F)F)cc3Cl)CC2)c(C(F)(F)F)c1 | ? | 10µM*[quencher] | 20µM* | / | /
Oc1c(Cl)cc(Cl)cc1C(C#Cc1ccccc1)N1CCOCC1 (stereo unspecified) | -4% | ? | 14µM* | 2% | -9%[46.1 µM]
Cc1ccc(C)c(NC(=S)NC(NC(=O)N(C)C)C(Cl)(Cl)Cl)c1 (stereo unspecified) | 4% | 0% | -8% | 2% | -19%[46.1 µM]
Cc1ccc(-n2c(C)cc(C3=NNC(=NC4CC4)SC3)c2C)cc1C | -7% | -13% | ? | -6% | 10µM*
Cc1cccc(C(=O)Oc2ccccc2/C=N/Nc2ccc([N+](=O)[O-])cc2)c1 | 7% | 4µM*[quencher] | ? | -2% | -23%
CCOc1ccc(-c2ccc(/C=C3/C(=N)N4C=CSC4=NC3=O)o2)c([N+](=O)[O-])c1 | -8% | -23% | ? | 0% | -4%
O=c1c2ccccc2c(C=Nc2ccccc2O)c(O)n1-c1nccs1 | ? | -21% | -14% | / | 47%
Cc1cc(C)c([N+](=O)[O-])cc1-c1ccc(/C=N/c2c(-c3ccco3)nc3ccccn23)o1 | ? | 25µM*[quencher] | 5µM* | -21% | -10%[46.1 µM]
Cn1cccc1C(=O)N1CCC[C@@]2(CCN(c3ccncc3)C2)C1 | / | / | / | -3% | /
CC1=C/C(=N\OS(=O)(=O)c2ccccc2)C(C(C)C)=CC1=O | ? | -26% | 10µM* | -2% | 10µM*
Nc1nc(Nc2cccc(C(F)(F)F)c2)sc1C(=O)c1ccccc1 | 5% | ? | -9% | / | /
COc1ccc(-c2noc(CSc3nnc(Cc4ccccc4)n3-c3ccccc3)n2)cc1OC | 4% | -29% | ? | / | /
Cc1cccc(NC(=O)CCS(=O)(=O)c2cccc3nsnc23)c1C | ? | -22% | 20µM* | 0% | -9%[46.1 µM]
CCOc1ccc(-c2nonc2NC(=O)COc2ccccc2)cc1 | -10% | -7% | -8% | / | /
COc1ccc(-c2csc(/C(C#N)=C\c3ccc(OC)c([N+](=O)[O-])c3)n2)cc1 | 0% | -27% | ? | -3% | -1%
FC(F)(F)c1ccc(C2Nc3cccc4cccc(c34)N2)cc1 | -4% | -17% | ? | 1% | -32%
